This is an account of results in PubChem BioAssay AID588651 (The Scripps Research Institute Molecular Screening Center, 2011).

Molecules are shown by their SMILES. Activity calls are given as the source filed them. Cut-off read from the data, not from the text of the source: active = inhibition above about 65%; inactive = the rest.

This test has as its system Antitargets. Briefly: Fam108b inhibitors and proteome off-target selectivity – biochemical, gel-based ABPP, recombinant soluble Fam108b, HTS hits, complex proteome, late-stage follow-up (AID 588651).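 Note: Fam108b spiked into mouse brain membrane proteome; tested at 20 µM.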 The conditions noted are these: FP-rhodamine labeling in proteome.
`NC(Cc1cc(O)c(O)cc1O)C(=O)O` (stereo not drawn): the result was inactive.

As to `C[n+]1c(-c2ccccc2)c2cc(N)ccc2c2ccc(N)cc21`, the outcome was inactive.

With `Cc1ccccc1N1C(=O)/C(=C/c2ccco2)C(=O)NC1=S`, the result was inactive.
